Measurements reported in PubChem BioAssay AID504914 (The Scripps Research Institute Molecular Screening Center, 2011).
Some of the results follow. The source made the active and inactive calls. How the calls were made is not given here.

These compounds were tested against 5-hydroxytryptamine receptor 5A (Homo sapiens) (UniProt P47898) (assay: HTR5A inverse agonists, counter-screen for OPRM1-OPRD1 inverse agonist project, cell-based, luminescence (AID 504914;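 further: 0% = cells with DMSO and 100% = no-cell wells with DMSO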)). Settings: HTR5A-expressing cells, inverse agonism, at 9.3 µM, stronger effect = higher value.
Chain of 5-hydroxytryptamine receptor 5A (Homo sapiens) (P47898 whole entry, looked up): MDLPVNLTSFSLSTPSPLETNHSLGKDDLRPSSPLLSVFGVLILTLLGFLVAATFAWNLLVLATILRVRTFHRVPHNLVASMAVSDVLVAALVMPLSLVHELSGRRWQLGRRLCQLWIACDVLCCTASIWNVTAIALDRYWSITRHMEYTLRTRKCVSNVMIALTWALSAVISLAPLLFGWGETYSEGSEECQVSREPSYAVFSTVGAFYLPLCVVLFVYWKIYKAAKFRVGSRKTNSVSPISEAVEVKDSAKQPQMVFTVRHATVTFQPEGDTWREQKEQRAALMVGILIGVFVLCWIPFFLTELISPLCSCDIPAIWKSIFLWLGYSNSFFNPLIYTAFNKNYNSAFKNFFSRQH
With `CCOC(=O)c1c(N)n(Cc2ccccc2)c2nc3ccccc3nc12` the inhibition was 18% (inactive).
In the case of `CC1=CC(=Cc2sc3ccccc3[n+]2C)C=C(C)O1`, the inhibition is reported as -18.3% (inactive).
For `CCOC(=O)c1c(N)n(CCN2CCOCC2)c2nc3ccccc3nc12`, the inhibition was -10.8% (inactive).
